Test results: ChEMBL document CHEMBL4513216, “Probing the Open Global Health Chemical Diversity Library for Multistage-Active Starting Points for Next-Generation Antimalarials” (ACS Infect Dis, 2020)
The campaign covered roughly 69,000 compounds. About 8,600 (12%) showed an effect of 50% or more. This is one part of a sample in which strong results are shown more often than they occur.

test system: Plasmodium berghei; test: Screen against P. berghei liver stage (PbLuc), transformed with Luciferase, at 10uM; assay type: functional, HepG2; settings: tested at 10 uM

| SMILES | INHIBITION [%] |
| --- | --- |
| Cc1ccc(OCCNc2cccc(C(=O)N3CCOCC3)c2)cc1 | -17.3 |
| Cc1csc(C2CCCCN2C(=O)c2c[nH]c(C)n2)n1 (stereo unspecified) | 1.75 |
| NS(=O)(=O)c1cnc(NCC2(c3ccccc3)CCC2)s1 | 9.37 |
| CCOc1ncccc1NC(=O)NC1CCCN(S(C)(=O)=O)C1 (stereo unspecified) | -2.19 |
| Cc1ccnn1CCC(=O)N(Cc1ccsc1)CC(C)C | 41.5 |
| Cn1ncc2c(NCCC34CCCN3CCC4)nc(C3CCCC3)nc21 | -12.2 |
| CC(C)CCN1C2(CCN(Cc3nccs3)C2)c2ccccc2S1(=O)=O (stereo unspecified) | 78.8 |
| CC(C)OCCCNC(=O)CN(c1ccc(F)c(F)c1)S(C)(=O)=O | 62.3 |
| CCC(Nc1nnnn1-c1ccccc1)C(=O)Nc1ccccc1C (stereo unspecified) | -19.1 |
| O=C(Nc1cc[nH]n1)c1ccc(COCC(F)(F)F)cc1 | -17.8 |
| Cc1ccc(C(NC(=O)Cn2cc(C3CC3)nn2)C2CC2)cc1 (stereo unspecified) | 8.08 |
| CC(=O)Nc1c(C)cnn1Cc1cc(F)ccc1F | -8.21 |
| CC(C)OCCCN(Cc1ccncc1)Cc1cccc(F)c1F | -12.9 |
| O=C(c1ccc(-n2cnnc2)nc1)N1CCCC(O)(CO)CC1 (stereo unspecified) | 8.38 |
| COc1cc2c(cc1CNC(=O)Cc1cc(C)[nH]n1)OC(C)C2 (stereo unspecified) | 46.6 |
| CC(C)(C)c1ccc(-c2n[nH]c3c2CN(CC2CCOC2)CC3)cc1 (stereo unspecified) | 44.3 |
| CCOC(=O)CN1C(=O)CN(S(C)(=O)=O)CCC(OC)c2ccccc21 (stereo unspecified) | 54.8 |
| CO[C@@H]1CCN(c2nnc(C)s2)C[C@@H]1Cc1ccccc1 | 37.8 |
| CCC(=O)N1CCOC(c2cc(Nc3nncs3)cc(C)n2)C1 (stereo unspecified) | 41 |
| CCOCC(=O)NC1(c2cccc(Br)c2)CC1 | 45.1 |
| CCc1ccc(C(=O)N2CCCn3nnc(Cn4cccn4)c3C2)cc1 | 52.3 |
| Cc1c(C)n(Cc2ccccn2)c2nc3c(c(N)c12)CCCCCC3 | 49.7 |

| SMILES | INHIBITION [%] |
| --- | --- |
| COc1ccc(C2=CN=C(C(F)(F)F)CC2N)cc1 (stereo unspecified) | -0.371 |
| c1csc(CNc2ccccc2Cn2cncn2)c1 | -56.8 |
| Fc1ccc(-c2cnc(C3CCCN3)cn2)cc1 (stereo unspecified) | 27 |
| c1ccc(-n2nnnc2CNCc2ccc3c(c2)OCCO3)cc1 | 34.9 |
| Cc1cc(CN(C)Cc2ncc(-c3ccccc3)o2)no1 | 50.7 |
| CCCNC(=O)NC(=O)CNC(C)(C)c1ccc2c(c1)OCCO2 | -4.94 |
| NCCc1c(-c2ccc(F)cc2)[nH][nH]c1=O | 39.1 |
| CCN1CC2(CCC1=O)CCN(c1ccc(C(C)=O)cn1)CC2 | 5.46 |
| COC(=O)C(C)(C)NC(=O)C1CC(=O)N(CC(F)(F)F)C1 (stereo unspecified) | -28.7 |
| CCCN1Cc2cc(Br)ccc2OCC1=O | 68 |
| CCCc1ccc(S(=O)(=O)NCCNC(=O)c2ccoc2)cc1 | 5.05 |
| Cc1nccn1-c1ccc(NS(=O)(=O)c2cnn(C(C)C)c2)cn1 | -2.97 |
| c1ccc(COC[C@]23COC[C@H]2CN(c2ncccn2)C3)nc1 | 53 |
| Cc1cc(C(=O)N2CCN(Cc3ccsc3)CC2)c(C)n1C1CC1 | -1.14 |
| O=C(NCCn1ccnc1)N1CCCC1c1cccs1 (stereo unspecified) | 7.333 |
| CSCCCN1C[C@H](NC(=O)c2ccc(C#N)nc2)[C@@H](C2CC2)C1 | 27.4 |
| Oc1nnc(-c2ccccc2)c2sc(N3CCCCC3)nc12 | 57 |
| Nc1cc(C(=O)N2CCC3(CC2)Nc2ccccc2NC3=O)ccn1 | -31.5 |
| Cc1ccc(C(=O)NC2CCOc3ccccc32)cc1S(C)(=O)=O (stereo unspecified) | 16.2 |
| COCCCC1CCCCN1C(=O)c1ccc(SCCO)cc1 (stereo unspecified) | 52.6 |
| Cn1ccnc1CN1CCN(CC(O)c2ccccc2)CC1 (stereo unspecified) | 4.52 |
| Cc1ccoc1C(=O)N1CC[C@H]2C[C@H](c3nnc(C4CC4)o3)O[C@@H]2C1 | 54.8 |

| SMILES | INHIBITION [%] |
| --- | --- |
| CCC=C(C)C(=O)N1CSCC1C(=O)N(C)CCc1ccncc1 (stereo unspecified) | -16.7 |
| CN(C)c1ccc2c(c1)CN(C(=O)c1ccco1)C2c1cnco1 (stereo unspecified) | -0.554 |
| CCCc1n[nH]c(=O)n1[C@@H](CC)c1ccccc1 | 3.38 |
| Cc1cc(NC(=O)NCC2CCN(C(C)C)C2)no1 (stereo unspecified) | -25.8 |
| CCOc1ccc(SCCS(=O)(=O)CC)cc1 | 3.84 |
| Cc1noc(C)c1C(=O)NCc1ccc(N2CCC(C)CC2)nc1 | 74.9 |
| COc1cc2cc3c(nc2cc1OC)OCCN(Cc1ccco1)C3 | 16.5 |
| COC(C)(C)C(=O)N1CCC(c2cc(CN(C)C)n(C)n2)CC1 | -42.1 |
| CN1CCN(C(=O)c2ccc(Cn3cc(Br)cn3)cc2)CC1 | 30.7 |
| O=C(CCN1C(=O)CCC1=O)Nc1ccc(Oc2ccc(Cl)cc2)nc1 | 51.1 |
| CN(C)CC1CSCCCN1C(=O)c1ccc(-n2cccc2)cc1 (stereo unspecified) | 35.8 |
| c1nc(C2CCCCO2)ncc1CN1CCOCC1 (stereo unspecified) | 0.696 |
| CCC1CN(c2nnc(C)c(C)c2C#N)CCO1 (stereo unspecified) | 17.8 |
| Cc1ccc(N2CC[C@H](OCC3CC3)[C@@H]2Cc2ccncc2)nn1 | 27.5 |
| CC(Cc1ccc(C(F)(F)F)cc1)C(=O)N1CCCS1(=O)=O (stereo unspecified) | -33.4 |
| OC(c1ccccn1)C1CCN(Cc2cc3n(n2)CCNC3)CC1 (stereo unspecified) | 61.5 |
| COCCC(=O)N1CCCC(c2nc(O)cc(-c3ccncc3)n2)C1 (stereo unspecified) | 28 |
| c1cncc(-c2nccc(CN3CCC(N4CCCCC4)CC3)n2)c1 | 17.1 |
| COc1ccc(-c2cnc(CN3CCCC3CO)o2)cc1 (stereo unspecified) | 15.1 |
| COc1cccc(CNCC2(COc3cccnc3)C[C@@H](O)[C@@H](O)C2)c1 (stereo partly specified) | 46.4 |
| Cc1ccc(C(=O)N(CC(=O)O)CC(C)C)cc1F | 39.7 |
| CC(C)c1nnc2n1CC(CNCc1nc3ccccc3s1)CC2 (stereo unspecified) | 43.3 |
